The values below come from PubChem BioAssay AID2018 (Sanford-Burnham Center for Chemical Genomics, 2009).

Hit rate of the full screen: of about 1,200 compounds, about 600 (50%) were called active. So high a share suggests a set chosen from earlier hits. Some of the results follow. Measured potencies and affinities stand elsewhere. A number with no mark means an inactive call. No stated cut-off is given here; in the data, active means inhibition above about 42%; inactive means the rest.

Sequence of SUMO-conjugating enzyme UBC9 (Homo sapiens) (P63279 whole entry, looked up): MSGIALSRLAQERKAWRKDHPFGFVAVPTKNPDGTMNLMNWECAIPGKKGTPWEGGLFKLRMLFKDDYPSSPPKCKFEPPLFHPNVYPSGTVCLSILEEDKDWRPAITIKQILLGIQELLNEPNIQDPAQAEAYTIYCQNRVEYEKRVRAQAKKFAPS

This assay has as its target SUMO-conjugating enzyme UBC9 (Homo sapiens) (UniProt P63279). Nature of the assay: SUMOylation inhibitor hit validation, confirmation, SUMOylation inhibitor project, biochemical, AlphaScreen (AID 2018). Particulars: AlphaScreen in vitro SUMOylation assay; at 35 µM; hits give high values.
`Cc1nn(-c2ccccc2)c2c1C(c1ccc(F)cc1)C(C#N)=C(N)O2` (stereo unspecified): the inhibition was 0%.

With `Cc1ccc(C(=O)c2c3ccc(N)cc3nn2CCC(N)=O)cc1`, the inhibition was 38.2%.

Consider `O=[N+]([O-])c1ccc(O)c(C=Nc2cccc3ncccc23)c1`, for which the inhibition was 19.8%.

In the case of `Cc1nc2ccccc2c(=O)n1/N=C/c1ccc(O)c(O)c1O`, the inhibition is 81.7% (active).

For the compound `Cc1ccc2[nH]c3c(c2c1)CN(C(=O)CN1CCCc2ccccc21)CC3`, the inhibition is 41%.

As to `O=C(O)/C=C/C(=O)Nc1ccc2c(c1)NC(=O)CO2`, the inhibition was 13.1%.

On to `COCCN(CCOC)S(=O)(=O)c1ccc(C(=O)Nc2nc3c(s2)CCc2ccccc2-3)cc1`, for which the inhibition is 30.1%.

On to `CCOc1cc(/C=C2/C(=O)N(c3ccccc3)N=C2C)ccc1OC(=O)c1ccco1`, for which the inhibition was 73.7% (active).

For `CSc1ccc(-c2cc(=O)c3ccccc3o2)cc1`, the inhibition was -11%.

In the case of `CCN(CC)c1cc(Cl)c2nonc2c1N`, the inhibition is 16.4%.

For the compound `O=C(O)c1cc(-c2ccco2)nn1-c1ccc(Cl)cc1`, the inhibition was 54.7% (active).

Turning to `Oc1ccc(C2Nc3cccc4cccc(c34)N2)c(O)c1`, the inhibition was 86.1% (active).

For the compound `CN(Cc1ccco1)C(=O)c1cc2c(s1)-c1ccc(Cl)cc1S(=O)(=O)C2`, the inhibition is 11.3%.

In the case of `Cc1c2c(=O)n(-c3nc4ccccc4s3)nc-2cc(O)n1Cc1ccccc1`, the inhibition was 20.5%.

Consider `CN(c1ccccc1)c1cc(=O)[nH]c(=O)[nH]1`, for which the inhibition was 11.4%.

As for `CCOC(=O)C1=C(C)NC(=O)CC1c1cc2c(cc1[N+](=O)[O-])OCO2` (stereo unspecified), the inhibition was 14.6%.

On to `O=C(O)CCCN1C(=O)/C(=C/c2cn(-c3ccccc3)nc2-c2cccs2)SC1=S`, for which the inhibition was 76% (active).

For the compound `O=C1CC(c2ccco2)CC(O)=C1C=Nc1cc(Cl)ccc1O` (stereo unspecified), the inhibition is 54.5% (active).

As for `CN(C)/C=N/c1nc2nccc(-c3cccnc3)n2n1`, the inhibition was -4%.

In the case of `O=C(Cc1cccs1)N/N=C/C=C\c1ccco1`, the inhibition is 26%.

Take `O=[N+]([O-])c1ccc(-c2ccc(C=Nc3cccc4ccccc34)o2)cc1`: the inhibition is 58.3% (active).

In the case of `CCCN(CC1CC1)c1nc(N)c2c(N)nc(OC)cc2c1C#N`, the inhibition is 16.9%.

As to `O=C(/C=C\c1ccco1)c1ccc(NC(=O)c2ccco2)cc1`, the inhibition is 56.4% (active).

Regarding `O=C1N/C(=N/N=C/c2ccccc2O)SC1Cc1ccc(F)cc1` (stereo unspecified), the inhibition is 7.4%.

On to `O=C(NC(=S)Nc1cccc2c(O)cccc12)c1cccc(Br)c1`, for which the inhibition is 52.7% (active).

In the case of `Cc1nn2c3c(cnc2c1-c1ccc(Cl)cc1)C(=O)CC(c1ccco1)C3` (stereo unspecified), the inhibition was 9.7%.

In the case of `COc1ccccc1NC(=O)Nc1ccnn1Cc1cccs1`, the inhibition is 16.5%.

For `COc1ccc(-c2nc3ccncc3[nH]2)cc1OC`, the inhibition is 11.1%.

As for `COc1ccc(OC)c(S(=O)(=O)NCCc2cn3ccsc3n2)c1`, the inhibition was 44.5% (active).

Regarding `Cc1ccc(-n2nc3ccc(N)cc3n2)c(C)c1`, the inhibition is 39.7%.

`O=S(=O)(Nc1cc2nc3ccccc3nc2n1Cc1ccccc1)c1ccc(Cl)cc1`: the inhibition is 102% (active).

Turning to `COc1cccc(/C=N/NC(=O)C(=O)N/N=C/c2cccc(OC)c2O)c1O`, the inhibition is 98.6% (active).

For `O=C(N/N=C/c1ccc(-c2ccc(Cl)c(C(=O)O)c2)o1)c1cc2c(ccc3ccccc32)o1`, the inhibition is 102% (active).

In the case of `O=C(NC1(O)C(=O)c2ccccc2C1=O)c1ccc(C(F)(F)F)cc1`, the inhibition is 101% (active).

Regarding `O=c1c(-c2ccccc2)coc2c(CN3CCCC3)c(O)ccc12`, the inhibition is -8%.

For `O=C(NC(=S)Nc1c(Cl)ccc2nsnc12)c1ccco1`, the inhibition is 19.5%.

For the compound `CC(C)(C)c1cc(=O)n(-c2ccccc2)[nH]1`, the inhibition was 22.8%.

Regarding `Oc1ccc2ccccc2c1C=NCc1ccccc1`, the inhibition was 38.6%.

As for `COc1ccc(C=Nc2ccc3[nH]ncc3c2)c(O)c1`, the inhibition was 19.3%.

As for `O=C(NCc1ccccc1)c1ccc2nc(-c3ccco3)c(-c3ccco3)nc2c1`, the inhibition was 65.7% (active).

Regarding `CN(C)CCCn1c(N)c(C#N)c2nc3ccccc3nc21`, the inhibition was 38.6%.

On to `FC(F)(F)c1ccccc1NC(=S)Nc1cccc2cnccc12`, for which the inhibition was 18.9%.

For `CCOc1cc2c(C#N)c(N3CCCCC3)nc(N)c2c(N)n1`, the inhibition was 101% (active).

Take `Nc1ccc2nn(-c3cccc4ccccc34)nc2c1`: the inhibition is 43.5% (active).

With `C=CCn1c(N)c(C(=O)NCC2CCCO2)c2nc3ccccc3nc21` (stereo unspecified), the inhibition is -9.9%.

Regarding `COc1ccc(Br)cc1CNc1ccc(O)cc1`, the inhibition is 63.1% (active).

As to `COCCNC(=O)c1c(N)n(CCC2=CCCCC2)c2nc3ccccc3nc12`, the inhibition is 4.1%.

Consider `COC(=O)c1ccccc1NC1=C/C(=N\S(=O)(=O)c2cccs2)c2ccccc2C1=O`, for which the inhibition is 102% (active).

Turning to `O=[N+]([O-])c1cc2c(cc1CN1CCN(CCOCCO)CC1)OCO2`, the inhibition is 12.3%.

Consider `CCOc1cccc(CNc2ccc(O)cc2)c1OCc1ccc(Cl)cc1Cl`, for which the inhibition was 81% (active).

As for `Oc1ccc(C=Nc2cccc3ccccc23)c(O)c1`, the inhibition is 42.8% (active).

Turning to `CCOc1ccc(NC(=S)Nc2ccc3nsnc3c2)cc1`, the inhibition was 101% (active).

On to `O=C(/C=C/c1ccco1)NC(=S)NNC(=O)c1ccco1`, for which the inhibition is -483%.

As to `Cc1cc(C)c(S(=O)(=O)/N=C2/C=C(SCC(=O)O)C(=O)c3ccccc32)cc1C`, the inhibition was 95.8% (active).

As for `CC1(OC(=O)c2cccs2)C(=O)C=C2C=C3CCCN3C=C2C1=O` (stereo unspecified), the inhibition is 83.7% (active).

Take `COc1ccc(C=Nc2cccc3ncccc23)cc1`: the inhibition is 16.5%.

`CCCCCCC(C)OC(=O)c1ccccc1C(=O)O` (stereo unspecified): the inhibition was 10.7%.

For the compound `O=C(Nc1ccc2nsnc2c1)N1CCCCC1`, the inhibition is 2.3%.

In the case of `CN(C)c1ccc(/C=N/Nc2cc(N3CCOCC3)nc(N3CCOCC3)n2)cc1`, the inhibition is 39.5%.

Regarding `Cn1c(=O)c(Nc2ccc(O)cc2)c2c3c(cccc31)C(=O)c1ccccc1-2`, the inhibition is 91.8% (active).

Take `O=c1cc2c(=O)oc3cc(O)c(O)oc3c2c(O)c1O`: the inhibition was 89.8% (active).

In the case of `CN1c2ccccc2C(C)(C)C12C=Nc1c(cc(N3CCOCC3)c3ccccc13)O2` (stereo unspecified), the inhibition is 45.2% (active).

Regarding `S=c1[nH]nc(-c2cccnc2)n1/N=C/C=C/c1ccco1`, the inhibition is 15.4%.

For the compound `CC(C)(C)c1cc[n+](C2=C([O-])c3ccccc3C(=O)/C2=N\S(=O)(=O)c2cccs2)cc1`, the inhibition was 90.8% (active).

For `O=C(NCc1ccccc1)Nc1cccn(Cc2c(F)cccc2Cl)c1=O`, the inhibition was -15.7%.

With `Cc1ccccc1N=Cc1cc2c(cc1[N+](=O)[O-])OCO2`, the inhibition is 43.9% (active).
